Compound activity as filed in PubChem.
TDP1 cell noCPT: qHTS for Inhibitors of human tyrosyl-DNA phosphodiesterase 1 (TDP1): qHTS in cells in absence of CPT; DT40 Tdp1-/- hTDP1 cells, no CPT, ATP luminescence, 48 h; Potency, µM (titrated, usually from 46.2 µM), without a hit: at the top dose activity change, negative = growth inhibition, actives largely listed as inhibitors; 420,000 tested, 15% active; further: on the % scale 0 is the no-effect control and ±100 the full control effect; nearly all actives have a fitted effect of over 55% in size
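A cellular qHTS used chicken DT40 cells lacking endogenous Tdp1 but carrying stably transfected human TDP1. Compounds were applied without camptothecin, and cell growth kinetics were judged by ATP-dependent luminescence after ≥48 hr.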
HepG2 tox-1: qHTS for Inhibitors of TGF-b: Cytotox Counterscreen | 410,000 tested, 0.76% active | HepG2 CAGA-GFP viability, ATP luminescence, 18 h | Potency, µM (top dose mostly 46.1 µM), without a hit: top-dose activity change, negative = cytotoxicity, actives largely listed as cytotoxic
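CellTiter-Glo luminescence gave cytotoxicity after 18 hours at 37 degrees C. The cells were HepG2 CAGA-GFP in 1% FBS DMEM, stimulated with 500 pg/mL TGF-beta after compound addition. %Activity was normalised to no-cell wells (complete cell-killing) and DMSO (no toxicity), and curves were fitted and classified.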
TGFb inhibitor: qHTS for Inhibitors of TGF-b; HepG2 CAGA-GFP TGF-b/SMAD3 reporter, GFP fluorescence, 18 h; TGF-beta stimulated, 500 pg/mL final; Potency, µM (titrated, usually from 46.1 µM), inactives show at the top dose activity, negative = inhibition, most hits filed as inhibitors; 410,000 tested, 1.2% active; AID 588855, 2011; further: on the % scale 0 is the no-effect control and ±100 the full control effect; nearly all actives have a fitted effect of over 65% in size
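HEPG2 CAGA-GFP, 1000 cells/well; 2 h settle, 37 C; cpd via pin tool; TGF-b 500 pg/mL final; 18 h, 37 C; GFP imaging ex488/em500-530; %Activity normalised to -TGF-b and +DMSO controls; CRC fit, curve class.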
HT1080 IDH1KD tx: qHTS for induction of synthetic lethality in tumor cells producing 2HG: qHTS for the HT-1080-IDH1KD cell line | HT-1080 IDH1 knockdown viability, ATP luminescence, 48 h | Potency, µM (doses to about 46.1 µM), inactives show at the top dose activity, negative = toxicity, actives largely listed as cytotoxic | 360,000 tested, 2% active | AID 686971, 2013;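 further: 0% = DMSO wells and -100% = cell-free medium wells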
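Assay cells: HT-1080 with IDH1 knockdown, 750 per well, RPMI/5% FBS. Exposure: 48 h at 37 °C following 2 h pre-incubation. Read: CellTiter-Glo luminescence; fitted concentration-response, curve class assigned.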
TDP1 cell CPT: qHTS for Inhibitors of human tyrosyl-DNA phosphodiesterase 1 (TDP1): qHTS in cells in presence of CPT. chicken DT40 Tdp1-/-;hTDP1 cells + 20 nM CPT, ATP luminescence, 48 h. Potency, µM (doses to about 46.2 µM), for inactives: at the highest dose activity change, negative = growth inhibition, actives largely listed as inhibitors. 420,000 tested, 12% active. AID 686979, 2013; further: on the % scale 0 is the no-effect control and ±100 the full control effect; nearly all actives have a fitted effect of over 55% in size
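Chicken DT40 Tdp1-/- cells stably complemented with human TDP1 were seeded at 400 cells/well in medium containing 20 nM camptothecin, exposed to pin-transferred compounds, and grown at 37 °C for at least 48 hr. Viability was read as ATP luminescence.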
HT1080-NT tox: qHTS for induction of synthetic lethality in tumor cells producing 2HG: qHTS for the HT-1080-NT fibrosarcoma cell line. AID 686970, 2013. 360,000 tested, 1.6% active. HT-1080-NT fibrosarcoma viability, CellTiter-Glo ATP luminescence, 48 h. Potency, µM (top dose mostly 46.1 µM), for the others: at the highest dose activity, negative = less viability, actives largely listed as cytotoxic;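 further: NT is the 2HG producing partner of a matched IDH1 knockdown line; 0% = DMSO-treated cells and -100% = media-only wells without cells; nearly all actives have a fitted effect of over 55% in size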
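HT-1080-NT fibrosarcoma cells (2HG-overproducing), 750 cells/well in RPMI with 5% FBS, dosed after 2 h and incubated 48 h at 37C. CellTiter-Glo luminescence normalized to DMSO and no-cell wells; concentration-response curves fitted and classed.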
TGFb CAGA inh: qHTS for Inhibitors of TGF-b: Confirmation of Cherry Picks; shares compounds with TGFb inhibitor; HepG2 CAGA-GFP TGF-b reporter, GFP fluorescence, 18 h; cells stimulated with TGF-beta, 500 pg/mL; Potency, µM (series often up to 46.1 µM), for inactives: top-dose activity, negative = inhibition, hits mostly inhibitors; 1,600 tested, 63% active; further: on the % scale 0 is the no-effect control and ±100 the full control effect; nearly all actives have a fitted effect of over 65% in size
HepG2 tox-2: qHTS for Inhibitors of TGF-b: Cytotox Counterscreen for Cherry Picks; HepG2 CAGA-GFP viability, ATP luminescence, 18 h; cells stimulated with TGF-beta, 500 pg/mL; shares compounds with TGFb inhibitor; Potency, µM (series often up to 46.1 µM), without a hit: at the highest dose activity, negative = cytotoxicity, most hits filed as inhibitors; 1,600 tested, 27% active; further: on the % scale 0 is the no-effect control and ±100 the full control effect; nearly all actives have a fitted effect of over 70% in size
TGFb CCL64 inh: qHTS for Inhibitors of TGF-b: CCL64 Cells Orthogonal Assay for Cherry Picks. 1,600 tested, 41% active. shares compounds with TGFb inhibitor. CCL64 CAGA-GFP reporter, TGF-b stimulated, GFP fluorescence, 18 h. Potency, µM (highest dose often 46.1 µM), without a hit: at the highest dose activity, negative = inhibition, actives largely listed as inhibitors; further: nearly all actives have a fitted effect of over 65% in size
TGFb COP inh: qHTS for Inhibitors of TGF-b: Hit Validation in HepG2 Cells using COP promoter. shares compounds with TGFb inhibitor. 1,600 tested, 3% active. AID 720537, 2013. HepG2 COP-GFP TGF-b reporter, GFP fluorescence, 18 h; cells stimulated by added recombinant TGF-beta. Potency, µM (top dose mostly 46.1 µM), inactives show top-dose activity, negative = inhibition, hits mostly inhibitors; further: nearly all actives have a fitted effect of over 70% in size
An asterisk follows results filed as active; u = inconclusive; x = no result given. Hits are enriched below; roughly 17% of the tested compounds scored in any of these assays. The call rests on the fitted dose curve; in most records, active means well fitted curve in the direction sought with a large enough effect; inconclusive means small, poorly fitted or top-dose-only effect, or another doubt; inactive means no such curve, though single readings can be large; an effect the other way counts as inactive or inconclusive. Potency means the concentration at half of the fitted maximal effect.

SMILES	TDP1 cell noCPT	HepG2 tox-1	TGFb inhibitor	HT1080 IDH1KD tx	TDP1 cell CPT	HT1080-NT tox	TGFb CAGA inh	HepG2 tox-2	TGFb CCL64 inh	TGFb COP inh
CN(Cc1ccccc1)S(=O)(=O)c1ccc(NC(=S)NC(=O)C2CCCCC2)cc1	15µM*	-1%	13µM*	-27%	12µM*	-5%	33µM*	u	14%	19%
COc1cc(C2c3cc4c(cc3OC(NCCc3ccccc3)C2C)OCO4)cc(OC)c1OC (stereo unspecified)	0.82µM*	-10%	u	1µM*	1µM*	1µM*	u	-2%	16µM*	-10%
Cc1cccc(N2CCN(C(=O)c3c(C)nn(Cc4ccccc4Cl)c3C)CC2)c1C	10µM*	-24%	20µM*	u	9.2µM*	u	10µM*	u	u	24%
COc1ccc(CNC(=O)C2CCN(C(=O)N3CC(C)Oc4ccc(C)cc43)CC2)cc1 (stereo unspecified)	u	-15%	-11%	x	u	x	x	x	x	x
c1ccc(Nc2nc(-c3ccccc3)nc3ccccc23)cc1	0%	-41%	-29%	0%	-16%	2%	u	u	u	33%
Cc1ccc(-c2nc(Nc3ccc(O)cc3)c3ccccc3n2)cc1	21µM*	-119%	u	21µM*	u	21µM*	u	u	15µM*	100%
C/C(=N\NC(=O)C1CC1)c1ccccc1Br	0%	3%	-1%	7%	-16%	0%	x	x	x	x
Cc1ccc(N(CC(=O)N2CCN(c3ccc(F)cc3)CC2)S(=O)(=O)c2c(C)nn(C)c2C)cc1	u	-8%	2%	8%	u	-3%	x	x	x	x
COc1ccc(CC(=O)OCC(=O)N(CC(C)C)c2c(N)n(Cc3ccccc3)c(=O)[nH]c2=O)cc1	-26%	4%	u	-1%	-27%	1%	x	x	x	x
